PubChem BioAssay
Values joined by “and” are separate entries in the source; they are usually repeats but may differ in a detail not shown here. Identical values can stand only once. Inconclusive results are not listed. For some of these results: Potency and affinity values are given separately. Active and inactive are the calls of the source. Unless noted, no rule for the calls is given here.

Columns and labels:
[1] = antimalarial activity against Dd2 strain (AID 2302;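 active = growth inhibition above 50% at the single 2 µM test dose, taken to imply half-maximal potency below 2 µM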;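 also: 0% = DMSO untreated growth and 100% = chloroquine plus artemisinin killed control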); conditions: P. falciparum Dd2 in RBCs, LDH growth readout, 72 h; at 2 µM; stronger effect = higher value
[2] = human hepatoma cell viability loss – ATP luminescence, cytotoxicity control for P. falciparum antimalarial project, primary screen (AID 2303;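 active = inhibition above 50%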;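 also: 0% = DMSO wells and 100% = digitonin-killed cells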); conditions: HepG2 viability, 24-48 h, at 10 µM, stronger effect = higher value
[3] = target: L-lactate dehydrogenase (Plasmodium falciparum (isolate CDC / Honduras)) (UniProt Q27743); assay: PfLDH activity inhibition – cell lysate, 3D7 strain, counter-screen for P. falciparum growth inhibition project (AID 2304);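 also: 0% = vehicle and 100% = reference inhibitor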; conditions: P. falciparum 3D7 crude extract, LDH APAD/NBT absorbance; at 2 µM; stronger effect = higher value
L-lactate dehydrogenase (Plasmodium falciparum (isolate CDC / Honduras)), sequence (Q27743 whole entry, looked up): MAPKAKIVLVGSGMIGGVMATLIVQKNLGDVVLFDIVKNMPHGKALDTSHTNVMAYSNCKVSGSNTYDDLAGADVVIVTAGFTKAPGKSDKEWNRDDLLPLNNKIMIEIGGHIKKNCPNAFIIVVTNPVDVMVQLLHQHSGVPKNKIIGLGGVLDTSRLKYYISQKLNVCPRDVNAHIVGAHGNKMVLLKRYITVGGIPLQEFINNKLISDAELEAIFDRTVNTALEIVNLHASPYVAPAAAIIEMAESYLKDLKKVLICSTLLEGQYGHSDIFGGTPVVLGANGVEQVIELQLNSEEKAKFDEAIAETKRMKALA

[4] = inhibition of 3D7 malaria parasite growth – strain 3D7 (AID 2306);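 also: 0% = DMSO wells and 100% = chloroquine plus artemisinin control wells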; conditions: P. falciparum 3D7 erythrocytic growth, LDH absorbance, 72 h; at 2 µM; stronger effect = higher value
[5] = target: Calcium-dependent protein kinase 1 (Plasmodium falciparum (isolate 3D7)) (UniProt P62344); assay: PfCDPK1 kinase inhibitors, biochemical, TCAMS library (AID 1159585; cut-off not given, nearly all actives have IC50 up to about 0.98 µM;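 also: inhibitors leave more ATP so luminescence rises with inhibition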); conditions: recombinant PfCDPK1, Kinase-Glo ATP depletion luminescence
Calcium-dependent protein kinase 1 (Plasmodium falciparum (isolate 3D7)), sequence (P62344 whole entry, looked up): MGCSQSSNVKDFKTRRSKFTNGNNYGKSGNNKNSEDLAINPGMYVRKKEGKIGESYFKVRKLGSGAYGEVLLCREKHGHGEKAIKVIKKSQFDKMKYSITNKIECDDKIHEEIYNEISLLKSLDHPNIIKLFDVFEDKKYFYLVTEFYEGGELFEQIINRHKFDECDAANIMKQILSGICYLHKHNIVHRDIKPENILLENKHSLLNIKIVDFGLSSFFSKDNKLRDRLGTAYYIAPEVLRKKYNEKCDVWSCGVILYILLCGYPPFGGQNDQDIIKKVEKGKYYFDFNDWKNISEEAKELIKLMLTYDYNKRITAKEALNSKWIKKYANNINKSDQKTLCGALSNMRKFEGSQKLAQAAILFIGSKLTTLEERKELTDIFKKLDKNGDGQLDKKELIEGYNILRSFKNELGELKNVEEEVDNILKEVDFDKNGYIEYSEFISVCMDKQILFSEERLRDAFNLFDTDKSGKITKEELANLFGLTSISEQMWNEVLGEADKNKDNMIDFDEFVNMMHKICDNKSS

[6] = target: Plasmodium falciparum protein kinase 6 (PK6, PF3D7_1337100) (UniProt Q8IDW1); assay: PfPK6 kinase inhibitors, biochemical, TCAMS library (AID 1159586); conditions: recombinant PfPK6, Kinase-Glo ATP depletion luminescence
Plasmodium falciparum protein kinase 6 (PK6, PF3D7_1337100), sequence (Q8IDW1 1-305): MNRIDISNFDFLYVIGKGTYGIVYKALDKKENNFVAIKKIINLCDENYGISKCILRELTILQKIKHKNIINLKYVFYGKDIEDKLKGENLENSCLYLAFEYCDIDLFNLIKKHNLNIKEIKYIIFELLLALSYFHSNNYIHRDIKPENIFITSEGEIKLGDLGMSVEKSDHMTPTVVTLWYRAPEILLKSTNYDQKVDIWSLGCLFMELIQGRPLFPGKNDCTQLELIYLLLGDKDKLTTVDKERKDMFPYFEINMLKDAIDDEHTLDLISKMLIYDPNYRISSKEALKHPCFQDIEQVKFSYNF

[7] = target: Protein kinase 7 (PK7), Plasmodium falciparum 3D7 (PF3D7_0213400) (UniProt Q7YTF7); assay: inhibition of Plasmodium PK7 catalytic activity – biochemical, TCAMS antimalarial set, Kinase-Glo luminescence (AID 1159587); conditions: recombinant PfPK7, Kinase-Glo ATP depletion luminescence
Protein kinase 7 (PK7), Plasmodium falciparum 3D7 (PF3D7_0213400), sequence (Q7YTF7 1-343): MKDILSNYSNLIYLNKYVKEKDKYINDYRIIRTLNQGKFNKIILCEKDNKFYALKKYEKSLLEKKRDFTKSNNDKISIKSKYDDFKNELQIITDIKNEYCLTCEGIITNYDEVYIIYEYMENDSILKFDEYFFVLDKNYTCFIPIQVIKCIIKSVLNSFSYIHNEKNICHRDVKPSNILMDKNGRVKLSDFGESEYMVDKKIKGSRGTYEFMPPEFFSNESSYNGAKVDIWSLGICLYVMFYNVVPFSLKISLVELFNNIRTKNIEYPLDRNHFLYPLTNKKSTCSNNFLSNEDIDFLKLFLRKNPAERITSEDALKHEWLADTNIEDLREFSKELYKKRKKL

[8] = target: Calcium-dependent protein kinase 4 (Plasmodium falciparum (isolate 3D7)) (UniProt Q8IBS5); assay: PfCDPK4 kinase inhibitors, biochemical, TCAMS library (AID 1159588; cut-off not given, nearly all actives have IC50 up to about 0.91 µM); conditions: recombinant PfCDPK4, Kinase-Glo ATP depletion luminescence
Calcium-dependent protein kinase 4 (Plasmodium falciparum (isolate 3D7)), sequence (Q8IBS5 whole entry, looked up): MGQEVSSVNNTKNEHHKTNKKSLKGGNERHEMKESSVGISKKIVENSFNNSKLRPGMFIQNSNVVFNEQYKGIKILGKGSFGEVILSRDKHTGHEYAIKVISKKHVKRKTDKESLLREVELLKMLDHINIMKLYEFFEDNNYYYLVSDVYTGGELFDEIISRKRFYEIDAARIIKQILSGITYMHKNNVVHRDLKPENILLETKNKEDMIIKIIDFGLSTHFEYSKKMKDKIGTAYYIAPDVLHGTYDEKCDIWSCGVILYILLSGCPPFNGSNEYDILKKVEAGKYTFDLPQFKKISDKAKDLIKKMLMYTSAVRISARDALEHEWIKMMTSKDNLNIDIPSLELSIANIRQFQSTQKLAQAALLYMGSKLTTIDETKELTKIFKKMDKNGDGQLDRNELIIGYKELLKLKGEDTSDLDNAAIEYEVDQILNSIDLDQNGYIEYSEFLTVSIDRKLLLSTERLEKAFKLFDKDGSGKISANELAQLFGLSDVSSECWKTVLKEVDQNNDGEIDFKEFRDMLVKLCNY

[9] = viability loss in pontine glioma line – cell-based, SU-DIPG-XVII, MIPE5.0, CellTiter-Glo, qHTS, dose response (AID 1347060; cut-off not given, nearly all actives have AC50 up to about 26 µM;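 also: cells exposed to compound for 48 hours before viability readout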); conditions: CellTiter-Glo ATP luminescence
[10] = viability loss in pontine glioma line – cell-based, SU-DIPG-XIII, MIPE4.0, CellTiter-Glo, qHTS, dose response (AID 1347061; cut-off not given, nearly all actives have AC50 up to about 37 µM;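 also: cells exposed to compound for 48 hours before readout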); conditions: CellTiter-Glo ATP luminescence
[11] = viability loss in pontine glioma line – cell-based, JHH-DIPG-1, MIPE4.0, CellTiter-Glo, qHTS, dose response (AID 1347062; cut-off not given, nearly all actives have AC50 up to about 27 µM;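 also: cells exposed to compound for two days before readout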); conditions: JHH-DIPG-1 viability, CellTiter-Glo ATP luminescence
[12] = viability loss in pontine glioma line – cell-based, SU-DIPG-IV, MIPE4.0, CellTiter-Glo, qHTS, dose response (AID 1347063; cut-off not given, nearly all actives have AC50 up to about 30 µM;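 also: compound exposure lasted 48 hours before the viability readout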); conditions: CellTiter-Glo ATP luminescence
[13] = viability loss in pontine glioma line – cell-based, SU-DIPG-XIII, MIPE5.0, CellTiter-Glo, qHTS, dose response (AID 1347064; cut-off not given, nearly all actives have AC50 up to about 23 µM;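 also: cells exposed to compound for 48 hours before the viability read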); conditions: CellTiter-Glo ATP luminescence
[14] = viability loss in pontine glioma line – cell-based, SU-DIPG-XXV, MIPE5.0, CellTiter-Glo, qHTS, dose response (AID 1347065; cut-off not given, nearly all actives have AC50 up to about 26 µM;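 also: cells exposed to compound for 48 hours before ATP readout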); conditions: CellTiter-Glo ATP luminescence
[15] = JHH-DIPG-1 glioma cell viability, MIPE5.0 library, CellTiter-Glo luminescence, qHTS (AID 1347067; cut-off not given, nearly all actives have AC50 up to about 26 µM;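 also: cells exposed to compound for 48 hours before readout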); conditions: JHH-DIPG-1 glioma viability, CellTiter-Glo ATP luminescence
[16] = growth inhibition of DIPG cells – cell-based, MIPE5.0 library, qHTS (AID 1347068; cut-off not given, nearly all actives have IC50 up to about 30 µM;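 also: cells exposed to compound for 48 hours before viability readout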); conditions: SU-DIPG-XXV viability
[17] = viability loss with induced miR-34 in A549 – imaging, A549 dox-inducible miR-34, nuclei and caspase counts, primary screen (AID 1347080;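 active = compounds whose cell count with miR-34 switched on is under 0.7 times the count with it off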); conditions: A549 miR-34 inducible, Hoechst nuclei count, 48 h
[18] = MELAS cybrid and Rieske KO viability enhancers – cell-based, MELAS cybrids, Rieske KO mouse fibroblasts, CellTiter-Glo, primary screen (AID 1508586;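 active = mean z-score across replicates of 1.96 or higher in either the MELAS or the Rieske mutant cell line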;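 also: z relative to plate mean and SD of compound and empty wells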); conditions: low glucose
[19] = blockers of polyQ-driven CASP3 activation – cell-based (AID 1583); conditions: polyglutamine-induced caspase-3 activation, cell assay; stronger effect = higher value;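 tested at 10 µM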
[20] = yeast 75Q aggregation reduction – 75Q-TubU reporter (AID 1593); conditions: Yeast 75Q polyglutamine aggregation reporter
[21] = restoration of touch response, mutant HTT neurons – whole organism, C. elegans mechanosensory neurons, N-terminal huntingtin (AID 1599); conditions: C. elegans polyQ-huntingtin mechanosensory neurons, stronger effect = higher value
[22] = blockers of cytochrome c efflux from mitochondria – biochemical, purified mitochondria (AID 1603); conditions: stronger effect = lower value;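 also: mouse liver mitochondria challenged with calcium chloride; signal normalized to the plate average as 100%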
[23] = polyglutamine aggregate formation blockers (AID 1604); conditions: polyglutamine-induced protein aggregation inhibition assay; stronger effect = higher value; tested at 2.5 µM
[24] = glutamate transport activators, MN-1 cells, MN-1 cell line (AID 1612); conditions: MN-1 motor neuron cells, stronger effect = higher value;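 also: tested at 1 µM final; 0% = mean of DMSO vehicle wells on each plate; positive means more glutamate uptake than control and negative means less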
[25] = GFP-Q80 aggregate reduction, neuronal-like cells, cell-based, NGF-treated PC12, GFPQ80 (AID 1614); conditions: PC12 NGF-treated GFP-polyQ80 inclusion reduction;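 also: lower means fewer inclusions and 0 means no inclusions at all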
[26] = 75Q-TubH aggregate inhibition, S. cerevisiae, yeast (AID 1616); conditions: S. cerevisiae 75Q-TubH polyglutamine aggregation suppression; stronger effect = higher value
[27] = modulation of C. elegans fzo-1 (AID 1259413);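 also: fzo-1 mutant C. elegans worms in liquid wells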; conditions: C. elegans fzo-1 modulator screen, mean read-out; stronger effect = higher value
[28] = EMT-state selective cytotoxicity in co-culture – imaging, PC-3E GFP, TEM4-18 mCherry, primary screen (AID 1345086;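 active = compounds killing one labelled cell type while sparing the other, by normalised counts and ratio limits, not self-fluorescent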;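 also: cells exposed to compound for 72 h before imaging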;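 as to red/green cell ratio (normalised): normalised mesenchymal count divided by normalised epithelial count so high means epithelial killing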); conditions: PC-3E GFP / TEM4-18 mCherry co-culture, imaging cell counts, at 1 µM
[29] = target: NAD(+) hydrolase SARM1 (Homo sapiens) (UniProt Q6SZW1); assay: blocking NAD cleavage by SARM1 SAM-TIR – cell lysate, NAD-Glo luminescence (AID 1508614;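 active = compound whose remaining NAD level is above about 45 nM, limit read from the data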;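 also: higher remaining NAD means stronger inhibition of SARM1 NADase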); conditions: SAM-TIR HEK293T lysate NADase, at 1 µM, stronger effect = higher value
NAD(+) hydrolase SARM1 (Homo sapiens), sequence (Q6SZW1 whole entry, looked up, the tested form may be a part): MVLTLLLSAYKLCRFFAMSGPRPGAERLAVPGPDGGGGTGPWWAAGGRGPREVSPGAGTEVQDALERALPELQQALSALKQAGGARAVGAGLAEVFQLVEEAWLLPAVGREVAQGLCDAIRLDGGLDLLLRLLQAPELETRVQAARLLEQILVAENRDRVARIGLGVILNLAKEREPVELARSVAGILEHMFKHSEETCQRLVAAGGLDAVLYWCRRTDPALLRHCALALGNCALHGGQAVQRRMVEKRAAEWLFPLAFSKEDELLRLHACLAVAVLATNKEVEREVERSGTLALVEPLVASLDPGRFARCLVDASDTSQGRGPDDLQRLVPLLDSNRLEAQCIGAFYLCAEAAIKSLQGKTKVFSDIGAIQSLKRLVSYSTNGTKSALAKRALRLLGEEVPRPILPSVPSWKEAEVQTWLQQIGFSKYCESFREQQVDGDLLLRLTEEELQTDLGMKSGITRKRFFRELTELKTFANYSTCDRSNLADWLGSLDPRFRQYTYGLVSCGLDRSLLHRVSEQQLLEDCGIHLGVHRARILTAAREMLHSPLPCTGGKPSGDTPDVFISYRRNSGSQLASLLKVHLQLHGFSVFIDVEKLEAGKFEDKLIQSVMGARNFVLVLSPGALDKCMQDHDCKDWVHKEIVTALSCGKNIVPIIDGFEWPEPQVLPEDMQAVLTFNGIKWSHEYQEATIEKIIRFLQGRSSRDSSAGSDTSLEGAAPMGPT

[30] = target: Mitogen-activated protein kinase 7 (Homo sapiens) (UniProt Q13164); assay: Gal4-ERK5 driven luciferase induction – cell-based, HTS, primary screen (AID 1508626;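 active = luciferase signal above three times the same-plate solvent-only control wells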;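 also: luciferase driven by Gal4-ERK5 fusion binding five Gal4 sites before minimal TATA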); conditions: HeLa Gal4-ERK5 transactivation, 18 h, at 5 µM, stronger effect = higher value
Mitogen-activated protein kinase 7 (Homo sapiens), sequence (Q13164 whole entry, looked up, the tested form may be a part): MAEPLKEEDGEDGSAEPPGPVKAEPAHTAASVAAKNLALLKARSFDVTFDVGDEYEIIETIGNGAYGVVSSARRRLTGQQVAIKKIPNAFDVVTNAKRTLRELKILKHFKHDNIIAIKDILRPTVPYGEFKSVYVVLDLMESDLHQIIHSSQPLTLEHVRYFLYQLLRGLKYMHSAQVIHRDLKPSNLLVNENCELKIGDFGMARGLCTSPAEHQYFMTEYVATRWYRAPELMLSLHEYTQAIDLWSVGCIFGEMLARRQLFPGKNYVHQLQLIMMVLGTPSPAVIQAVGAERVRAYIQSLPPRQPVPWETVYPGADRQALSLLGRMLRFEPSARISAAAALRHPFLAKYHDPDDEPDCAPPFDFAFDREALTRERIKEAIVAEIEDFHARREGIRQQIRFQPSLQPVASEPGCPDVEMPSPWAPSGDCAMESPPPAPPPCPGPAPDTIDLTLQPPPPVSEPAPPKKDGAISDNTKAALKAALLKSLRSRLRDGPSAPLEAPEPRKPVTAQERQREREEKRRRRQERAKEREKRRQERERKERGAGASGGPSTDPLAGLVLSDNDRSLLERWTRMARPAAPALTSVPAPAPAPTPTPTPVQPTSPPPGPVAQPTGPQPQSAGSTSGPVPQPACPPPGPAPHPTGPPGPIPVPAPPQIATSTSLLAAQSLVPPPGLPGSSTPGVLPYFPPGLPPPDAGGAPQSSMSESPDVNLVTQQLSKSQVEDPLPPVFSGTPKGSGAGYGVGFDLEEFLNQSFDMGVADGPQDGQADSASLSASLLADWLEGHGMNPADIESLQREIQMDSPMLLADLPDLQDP

[31] = galactose survival enhancers in mitochondrial complex I cybrids – cell-based, galactose medium, ATP luminescence, primary screen (AID 1645843;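 active = z-score of at least 1.8 in each of two replicates, scored against plate mean and spread of sample wells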;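 also: positive z means more ATP and so rescue of galactose-driven cybrid death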); conditions: complex I mutant cybrid cells, 72 h, stronger effect = higher value
[32] = P. berghei load reduction in hepatocytes – cell-based, HepG2, luciferase luminescence, HepG2 viability, primary screen (AID 624349; in the data active = parasite load remaining mostly below about 12%, no sharp cut-off; inactive = mostly above about 10%;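 also: 100% = mean of DMSO negative control wells on the same plate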); conditions: P. berghei liver stage in HepG2, luciferase luminescence, concentration not given here; parasite load remaining: stronger effect = lower value; viability: measured here: HepG2 viability without parasites
[33] = test system: Aerobactin synthetase IucA (Klebsiella pneumoniae); assay: inhibition of K. pneumoniae IucA enzyme – biochemical, Tocris library, absorbance (AID 1345561); conditions: purified IucA enzyme assay, absorbance (OD) read-out; stronger effect = lower value;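 tested at 8 µM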;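 also: 100% = enzyme without compound and 0% = no enzyme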
[34] = stronger effect = lower value, cell number ratio, induced over uninduced
[35] = measured here: relative caspase fold change +Dox/-Dox
[36] = measured here: total cells with miR-34 induction, stronger effect = lower value
[37] = measured here: total cells without miR-34 induction
[38] = MELAS cybrid survival, CellTiter-Glo 48 h, stronger effect = higher value
[39] = Rieske KO mouse fibroblast survival, CellTiter-Glo 72 h

## CCS(=O)(=O)Nc1ccc2[nH]c(O)c(C(=Nc3ccc(CN4CCCCC4)cc3)c3ccccc3)c2c1
[1]
  growth inhibition: 74% (active)
[2]
  inhibition: 53% (active)
[3]
  inhibition: 6% (inactive)
[4]
  growth inhibition: 87% (active)
[5]
  outcome: inactive
[6]
  outcome: inactive
[7]
  outcome: inactive
[8]
  outcome: inactive
[9]
  AC50: 263 nM (active)
[10]
  AC50: 662 nM (active)
[11]
  AC50: 5900 nM (active)
[12]
  AC50: 5900 nM (active)
[13]
  AC50: 263 nM (active)
[14]
  AC50: 83.3 nM (active)
[15]
  AC50: 742 nM (active)
[16]
  IC50: 468 nM (active)
[17]; [34]
  fold change: 1 (inactive)
[17]; [35]
  fold change: 0.435
[17]; [36]
  cell count: 720
[17]; [37]
  cell count: 718
[18]; [38]
  z-score: 0.158 (inactive)
[18]; [39]
  z-score: -2.81

## C=C[C@H]1CN2CC[C@H]1C[C@@H]2[C@@H](O)c1ccnc2ccc(OC)cc12
[19]
  inhibition: 12.3%
[20]
  score: 1.3
[21]
  rescue above control: -0.47
[22]
  cytochrome c release ratio: 1.12
[23]
  inhibition of aggregation: 54.5%
[24]
  glutamate uptake change: 12.1%
[25]
  inclusion score: 2
[26]
  aggregation suppression score: 1.24
[1]
  growth inhibition: 95% (active)
[2]
  inhibition: -11% (inactive)
[3]
  inhibition: -3% (inactive)
[4]
  growth inhibition: 98% (active)
[5]
  outcome: inactive
[6]
  outcome: inactive
[7]
  outcome: inactive
[8]
  outcome: inactive
[27]
  mean signal: 302 (active)
[28]; actives lie on both sides, counts scaled to control wells, 1 = unselective
  red/green cell ratio (normalised): 1.14 (inactive)
[28]; measured here: epithelial PC-3E GFP cell survival
  normalised cell number: 1.07
[28]; measured here: mesenchymal TEM4-18 mCherry cell survival
  normalised cell number: 1.22
[17]; [34]
  fold change: 0.965 (inactive) and 0.96 (inactive) and 0.929 (inactive)
[17]; [35]
  fold change: 1.07 and 0.67 and 3.94
[17]; [36]
  cell count: 9710 and 7980 and 11400
[17]; [37]
  cell count: 10100 and 8310 and 12200
[18]; [38]
  z-score: 0.598 (inactive)
[18]; [39]
  z-score: 0.401
[29]
  remaining NAD: 10 nM (inactive)
[30]
  luciferase signal: 84 AU (inactive)
[31]
  z-score: 0.055 (inactive)

## COc1ccc(Cl)cc1NC(=O)Nc1cc(C)nc2ccccc12
[1]
  growth inhibition: 99% (active)
[2]
  inhibition: 10% (inactive)
[3]
  inhibition: -3% (inactive)
[4]
  growth inhibition: 101% (active)
[32]
  parasite load remaining: 55.8% (inactive)
  viability: 153%
[5]
  outcome: inactive
[6]
  outcome: inactive
[7]
  outcome: inactive
[8]
  outcome: inactive
[33]
  remaining activity: 102% (inactive)
[17]; [34]
  fold change: 0.905 (inactive) and 1.03 (inactive)
[17]; [35]
  fold change: 0.387 and 0.813
[17]; [36]
  cell count: 6720 and 4040
[17]; [37]
  cell count: 7420 and 3920
[18]; [38]
  z-score: -0.407 (inactive)
[18]; [39]
  z-score: 0.602
[31]
  z-score: -0.645 (inactive)

## CC(C)(CNC(=O)[C@@H]1CCCN(Cc2ccc(Cl)cc2)C1)c1nc(-c2ccc(Cl)c(O)c2)c(-c2ccncc2)[nH]1
[1]
  growth inhibition: 37% (inactive)
[2]
  inhibition: 66% (active)
[3]
  inhibition: -2% (inactive)
[4]
  growth inhibition: 97% (active)
[5]
  outcome: inactive
[6]
  outcome: inactive
[7]
  outcome: inactive
[8]
  outcome: inactive

## O=C(Nc1ccc(C(F)(F)F)cc1)Nc1ccccc1N1CCNCC1
[1]
  growth inhibition: 69% (active)
[2]
  inhibition: 39% (inactive)
[3]
  inhibition: 4% (inactive)
[4]
  growth inhibition: 94% (active)
[5]
  outcome: inactive
[6]
  outcome: inactive
[7]
  outcome: inactive
[8]
  outcome: inactive

## CN(C)CCCN(C)C(=O)c1cc2cc(-c3ccccc3)ccc2n1S(=O)(=O)c1ccccc1
[1]
  growth inhibition: 66% (active)
[2]
  inhibition: 29% (inactive)
[3]
  inhibition: -1% (inactive)
[4]
  growth inhibition: 98% (active)
[5]
  outcome: inactive
[6]
  outcome: inactive
[7]
  outcome: inactive
[8]
  outcome: inactive

## CC(C)(C)CN1C(=O)C(c2ccccc2)(c2ccccc2)N=C1N
[1]
  growth inhibition: 94% (active)
[2]
  inhibition: 32% (inactive)
[3]
  inhibition: 1% (inactive)
[4]
  growth inhibition: 98% (active)
[5]
  outcome: inactive
[6]
  outcome: inactive
[7]
  outcome: inactive
[8]
  outcome: inactive

## COc1cc2c(Nc3ccc(NC(=O)c4ccccc4)cc3)ncnc2cc1OCCCN1CCOCC1
[1]
  growth inhibition: 93% (active)
[2]
  inhibition: 14% (inactive)
[3]
  inhibition: 5% (inactive)
[4]
  growth inhibition: 99% (active)
[5]
  outcome: inactive
[6]
  outcome: inactive
[7]
  outcome: inactive
[8]
  outcome: inactive
[33]
  remaining activity: 94.5% (inactive)
[9]
  AC50: 4680 nM (active)
[11]
  AC50: 20900 nM (active)
[12]
  AC50: 18700 nM (active)
[14]
  AC50: 1320 nM (active)
[15]
  AC50: 20900 nM (active)
[16]
  IC50: 8330 nM (active)
[17]; [34]
  fold change: 1.01 (inactive) and 1.03 (inactive)
[17]; [35]
  fold change: 1 and 1.45
[17]; [36]
  cell count: 1920 and 4040
[17]; [37]
  cell count: 1900 and 3920
[18]; [38]
  z-score: -0.661 (inactive)
[18]; [39]
  z-score: 0.628
[31]
  z-score: -0.64 (inactive)

## CCc1cn(CC(=O)N(CCOc2ccc(-c3ccc(C(F)(F)F)cc3)cc2)CCN(CC)CC)c(SCc2ccc(F)cc2)nc1=O
[1]
  growth inhibition: 29% (inactive)
[2]
  inhibition: 46% (inactive)
[3]
  inhibition: -3% (inactive)
[4]
  growth inhibition: 95% (active)
[5]
  outcome: inactive
[6]
  outcome: inactive
[7]
  outcome: inactive
[8]
  outcome: inactive

## CCCS(=O)(=O)N1CCC(CO)(Cc2ccccc2C(F)(F)F)CC1
[1]
  growth inhibition: 57% (active)
[2]
  inhibition: -1% (inactive)
[3]
  inhibition: -2% (inactive)
[4]
  growth inhibition: 97% (active)
[5]
  outcome: inactive
[6]
  outcome: inactive
[7]
  outcome: inactive
[8]
  outcome: inactive
